Compound activity from PubChem BioAssay.
Sampled rows, rich in hits. Any-hit rate of the full collection: about 5.7%.
JMJD2A Tudor: qHTS Assay for Inhibitors of JMJD2A-Tudor Domain; Lysine-specific demethylase 4A (Homo sapiens), O75164; AlphaScreen JMJD2A-Tudor / H3K4me3 peptide binding; Potency, µM (series often up to 114 µM), for inactives: at the top dose activity change, negative = inhibition, most hits filed as inhibitors; 390,000 compounds, 4.4% hits; AID 504339, 2011; note: potency is the fitted concentration of half-maximal effect; % is set by controls: 0 for no effect and ±100 for the full control effect; nearly all actives have a fitted effect of over 50% in size
Target sequence (O75164 whole entry, looked up, the tested form may be a part): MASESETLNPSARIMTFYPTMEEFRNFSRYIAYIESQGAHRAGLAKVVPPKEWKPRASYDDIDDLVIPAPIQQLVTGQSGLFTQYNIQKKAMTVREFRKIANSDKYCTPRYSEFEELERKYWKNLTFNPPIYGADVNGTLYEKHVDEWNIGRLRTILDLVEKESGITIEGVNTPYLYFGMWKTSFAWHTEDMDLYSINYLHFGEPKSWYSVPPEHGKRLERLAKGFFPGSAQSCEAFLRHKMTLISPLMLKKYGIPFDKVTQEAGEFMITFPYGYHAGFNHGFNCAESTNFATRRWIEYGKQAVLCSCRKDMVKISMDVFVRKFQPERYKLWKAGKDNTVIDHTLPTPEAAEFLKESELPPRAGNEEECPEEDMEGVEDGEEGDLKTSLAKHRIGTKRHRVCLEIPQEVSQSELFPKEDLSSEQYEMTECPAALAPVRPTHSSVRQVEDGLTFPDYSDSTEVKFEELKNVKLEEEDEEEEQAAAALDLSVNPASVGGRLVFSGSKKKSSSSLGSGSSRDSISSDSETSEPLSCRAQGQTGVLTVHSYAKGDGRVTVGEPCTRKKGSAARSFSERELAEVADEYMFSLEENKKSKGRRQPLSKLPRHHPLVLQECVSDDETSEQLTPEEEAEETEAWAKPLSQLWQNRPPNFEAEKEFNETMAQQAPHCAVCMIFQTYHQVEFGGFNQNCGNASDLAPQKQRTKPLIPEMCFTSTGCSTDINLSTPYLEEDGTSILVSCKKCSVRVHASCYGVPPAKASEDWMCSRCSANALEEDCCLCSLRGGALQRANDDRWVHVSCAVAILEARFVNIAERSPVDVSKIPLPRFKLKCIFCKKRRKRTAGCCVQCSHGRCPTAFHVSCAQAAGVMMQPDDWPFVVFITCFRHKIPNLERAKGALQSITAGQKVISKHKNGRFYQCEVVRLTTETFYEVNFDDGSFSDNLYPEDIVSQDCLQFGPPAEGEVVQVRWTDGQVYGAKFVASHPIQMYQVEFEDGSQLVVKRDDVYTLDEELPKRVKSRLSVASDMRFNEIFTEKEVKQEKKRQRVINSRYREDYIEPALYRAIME
PI5P4K alpha inh: qHTS for Inhibitors of phosphatidylinositol 5-phosphate 4-kinase (PI5P4K). Phosphatidylinositol 5-phosphate 4-kinase type-2 alpha (Homo sapiens), P48426. PI5P4Kalpha enzyme, ADP-Glo luminescence, 60 min; active compounds read low. max response, %. 330,000 compounds, 1.2% hits; active = max response of -50% or lower; inconclusive = between -30% and -50%; inactive = -30% or higher; note: value at the top dose of about 77 µM; % is set by controls: 0 for no effect and ±100 for the full control effect
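Quantitative HTS of the MLSMR library against PI5P4Kalpha with substrate. ATP added last at 5 microM final; room temperature, 60 minutes. Remaining ATP depleted, ADP converted and read as luminescence.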
L3MBTL1 inh: qHTS Assay for the Inhibitors of L3MBTL1. AlphaScreen L3MBTL1–H3K9me1 peptide binding. 230,000 compounds, 0.66% hits. Lethal(3)malignant brain tumor-like protein 1 (Homo sapiens), Q9Y468. Potency, µM (highest dose often 57.1 µM), for the others: at the top dose activity, negative = inhibition, actives largely listed as inhibitors; note: potency is the fitted concentration of half-maximal effect; % is set by controls: 0 for no effect and ±100 for the full control effect; nearly all actives have a fitted effect of over 60% in size
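AlphaScreen proximity signal between nickel-chelate acceptor and streptavidin donor beads (final 10 ug/mL) reports binding of 50 nM L3MBTL1 to 75 nM biotin-H3 K9me1 peptide; complex incubated with compounds 30 min at room temperature; cefsulodin titration as control.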
JMJD2E inh: qHTS Assay for Inhibitors of Human Jumonji Domain Containing 2E (JMJD2E); Potency, µM (highest dose often 57.1 µM), for inactives: at the highest dose activity change, negative = inhibition, actives largely listed as inhibitors; 230,000 compounds, 1.6% hits; JMJD2E catalytic domain, FDH-coupled NADH fluorescence (FDH is formaldehyde dehydrogenase); active = well fitted inhibition curve with a large enough effect, not every such curve was filed as active; inconclusive = small, poorly fitted or top-dose-only effect, or another doubt; inactive = no such curve, though single readings can be large or run the other way;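 note: potency is the fitted concentration of half-maximal effect; 0% = wells with enzyme and -100% = buffer wells without enzyme; nearly all actives have a fitted effect of over 50% in size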
BAZ2B block: qHTS Assay for Inhibitors of BAZ2B. AlphaScreen BAZ2B-H3K14Ac peptide displacement. Potency, µM (highest dose often 114 µM), for inactives: top-dose activity change, negative = inhibition, hits mostly inhibitors. 360,000 compounds, 4.4% hits. AID 504333, 2011; note: potency is the fitted concentration of half-maximal effect; % is set by controls: 0 for no effect and ±100 for the full control effect; nearly all actives have a fitted effect of over 60% in size
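Multi-concentration screen (max 110 uM) measuring displacement of acetylated histone H3 peptide from BAZ2B by AlphaScreen, using 50 nM protein, 50 nM peptide and 10 ug/mL streptavidin donor plus Ni-chelate acceptor beads.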
HP1b chromo inh: HTS for Inhibitors of HP1-beta Chromodomain Interactions with Methylated Histone Tails; Chromobox protein homolog 1 (Homo sapiens), P83916; 390,000 compounds, 0.56% hits; AlphaScreen HP1-beta / biotin-H3K9me3 peptide binding; Potency, µM (series often up to 114 µM), without a hit: top-dose activity change, negative = inhibition, hits mostly inhibitors; note: potency is the fitted concentration of half-maximal effect; nearly all actives have a fitted effect of over 70% in size
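Compound inhibition of the preformed complex between 50 nM HP1-beta and 50 nM biotinylated H3K9me3 peptide was read by AlphaScreen. Buffer was PBS pH 7.4 with 0.01% Tween-20. Incubations ran 30 min at room temperature, with 10 ug/mL donor/acceptor beads.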
* marks the source's active call; other numbers are inactive results; ? = inconclusive; / = no result given; ! = not active in a repeat; [ ] = dose if it differs, or a comment. Unless noted, calls come from the whole dose curve; as a rule, active = well fitted inhibition curve with a large enough effect; inconclusive = small, poorly fitted or top-dose-only effect; inactive = no such curve, though single readings can be large or run the other way.

SMILES | JMJD2A Tudor | PI5P4K alpha inh | L3MBTL1 inh | JMJD2E inh | BAZ2B block | HP1b chromo inh
CC/C(=N\NC(=O)c1ccccc1)c1c(O)n(Cc2ccccc2)c(=O)[nH]c1=O | -24% | -85* | -1% | ? | -17% | ?
Fc1ccc(C(OCCN2CCCC2)c2ccc(F)cc2)cc1 | -24% | 10 | 5% | 8% | 5% | 21%
C[C@H](CO)N1C[C@H](C)[C@@H](CN(C)C(=O)Nc2ccccc2)Oc2c(NS(=O)(=O)c3ccc(F)cc3)cccc2C1=O | -6% | -1 | 9% | / | / | 48%
Cc1cccc(NC(=O)N[C@@H]2N=C(c3ccccc3)c3ccccc3N(CC(=O)c3ccccc3C)C2=O)c1 | / | / | / | 0% | / | /
O=C(COc1ccccc1)N1CCN(C2CCCC2)CC1 | 7.9µM* | 0 | -5% | ? | -106% | -55%
C[n+]1ccc(-c2ccncc2)cc1 | 40µM* | / | -2% | -1% | -4% | 24%
CCN1C(=O)C(=Cc2ccc(C)s2)C(=O)N(CC)C1=S | 25µM* | -69* | -11% | -5% | 45µM* | 40µM*
O=C(N/N=C/c1c(O)n(C2CCCCC2)c(=S)[nH]c1=O)c1ccccc1 | 79µM* | -12 | / | / | -1% | 68%
C[C@@H](COc1ccccc1)N(CCCl)Cc1ccccc1 | / | / | / | -4%[25.5 µM] | / | /
O=c1[nH]c(=O)n(CCC2=CCCCC2)c(O)c1/C=N/Nc1cccc2ccccc12 | -10%[11.4 µM] | -65* | / | ? | ? | 32µM*
CN1C[C@H](C(=O)N[C@]2(C)O[C@@]3(O)C4CCCN4C(=O)[C@H](Cc4ccccc4)N3C2=O)C[C@@H]2c3cccc4[nH]cc(c34)C[C@H]21 (stereo partly specified) | / | / | / | -6% | / | /
COc1ccc(CNCCc2c(C)[nH]c3ccc(OC(F)(F)F)cc23)c(OC)c1 | 18µM* | 3 | / | / | 56µM* | ?
CC1=CC(=O)NP(=O)(Oc2ccc3ccccc3c2)N1 (stereo unspecified) | 45µM* | -15 | 4% | -9% | / | 14µM*
Fc1ccccc1N1CCN(Cc2c(F)cccc2F)CC1 | 3.5µM* | / | -11%[11.4 µM] | 20µM* | 32µM* | ?
COc1cccc(CCNCc2cccc(C(F)(F)F)c2)c1 | 2.5µM* | 17 | 18% | ? | 56µM* | ?
Cc1ccccc1-n1c(O)c(/C=N/NC(=O)c2ccncc2)c(=O)[nH]c1=O | 89µM* | ? | -7% | ? | ? | 35%
O=c1c(C=NCc2cccs2)c(O)n(C2CCCCC2)c(=O)n1C1CCCCC1 | -8% | 3 | / | 0% | -20% | 25%
O=C1NC(=O)N(c2ccccc2)C(=O)/C1=C\C=C\c1ccccc1 | -8% | ? | ? | 4µM* | -5% | ?
COC(=O)c1ccc(CN2CCN(Cc3ccccc3)CC2)cc1 | 79µM* | / | 9% | -1% | -10% | 4%
OCCCc1ccc(O)c(O)c1 | 40µM* | -6 | 18% | ? | -14% | ?
CCc1ccc(CNCCc2c[nH]c3ccccc23)cc1 | 35µM* | 0 | -16% | / | 2%[0.457 µM] | ?
O=c1[nH]c2ccccc2o1 | 32µM* | -1 | 1% | 0% | -4% | 22%
S=c1[nH]nc(Cn2c(-c3ccccn3)nc3ccccc32)n1-c1ccc2c(c1)OCCO2 | 3.2µM* | -21 | 23% | ? | -6% | ?
C[N+]1([O-])[C@@H]2CC(OC(=O)[C@H](CO)c3ccccc3)C[C@H]1[C@@H]1O[C@@H]12 (stereo partly specified) | -3% | -59* | 15% | / | -5% | 42%
C=CCN1CC[C@@]23c4c5ccc(O)c4O[C@H]2/C(=N\N=C2/CC[C@@]4(O)[C@H]6Cc7ccc(O)c8c7[C@@]4(CCN6CC=C)[C@@H]2O8)CC[C@]3(O)[C@@H]1C5 | / | / | / | -13% | / | /
SMILES | JMJD2A Tudor | PI5P4K alpha inh | L3MBTL1 inh | JMJD2E inh | BAZ2B block | HP1b chromo inh
N[C@H](CCP(=O)(O)O)C(=O)O | / | / | / | -4% | / | /
Cc1ccccc1N1C(=O)NC(=O)/C(=C\c2cc(Br)c(N3CCOCC3)o2)C1=O | -27% | -75* | ? | -8% | ? | ?
Cc1ccc(-n2nc(C)c3c2OC(N)=C(C#N)C3c2cccs2)cc1 (stereo unspecified) | -1% | 1 | -22% | -2% | 35µM* | 37%
CCCN1[C@H](C(=O)OC)C[C@@H]2CC[C@@H](O)C[C@@H]21 | / | / | / | -19% | / | /
CN1CN(c2ccccc2)C2(CCN(CCCSc3ccccc3NC(=O)/C=C/c3ccccc3)CC2)C1=O | 40µM* | -6 | / | / | / | ?
C/C(=C/C=C/[C@@H](C)C(=O)O)[C@H]1CN[C@H](C(=O)O)[C@H]1CC(=O)O | 56µM* | 2 | ? | -25% | -2% | 21%
CC(C)c1ccc(-n2c(O)c(/C=N/NC(=O)c3ccncc3)c(=O)[nH]c2=O)cc1 | ? | -28 | -1% | ? | ? | 31%
CC(=O)OC1C[C@@]2(C)C(c3ccoc3)C[C@H]3O[C@@]32[C@@]2(C)C(=O)C(O)=C3C(C)(C)C(=O)C=C[C@]3(C)C12 (stereo partly specified) | / | / | / | 7% | / | /
COc1ccc(OC)c(CNCCc2ccc(OC)c(OC)c2)c1 | 18µM* | 2 | -2% | / | ? | -33%
COc1cc(CN2CC3CC(C2)c2cccc(=O)n2C3)cc(OC)c1OC (stereo unspecified) | -28% | / | / | 10% | 79µM* | 2%
